Common to all, as to settings: 25 µM; exposure: 24-48 hpf
Test [1] relates to Danio rerio Tg(wt1b:EGFP) embryo, pronephros. Nature of the test: glomerular separation, fold change vs DMSO control; higher = glomeruli further apart (abnormal). In outline:
(§1)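 Dechorionated Tg(wt1b:EGFP) zebrafish embryos were incubated at 28.5°C from 24 to 48 hpf with 25 μM compound in HEPES-buffered E3 containing 0.5% DMSO and 0.003% PTU. Distances and angles between 16 manually set points on maximum projections of dorsal pronephros images were measured in Fiji, with values over 2 SD from the feature mean excluded. Each feature is a fold change relative to the mean of same-day DMSO-treated embryos.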

Test [2] has the same test system. Nature of the test: glomerular width (mean of left and right), fold change vs DMSO control; higher = wider glomerulus. In outline: as §1
For test [3] the test system is unchanged. Nature of the test: fraction of imaged embryos annotated as normal kidney; higher = less nephrotoxic; extreme values may be limits of the assay. In outline:
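Embryos of the Tg(wt1b:EGFP) zebrafish line were dechorionated and held in 12-well plates with 25 μM compound in 0.5% DMSO and 5 mM HEPES-buffered E3 containing 0.003% PTU, from 24 to 48 hpf at 28.5°C. Larvae were then anaesthetised with tricaine, set dorsal side up in agarose-filled 96-well plates, and their pronephroi imaged by widefield fluorescence at 470 nm over 10 z-slices. Each value is the fraction of embryos per treatment placed in the normal-kidney category after manual annotation of maximum projections.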

For test [4] the test system is unchanged. Nature of the test: pronephric angle neck segment to proximal convoluted tubule (mean of left and right), fold change vs DMSO control; higher = larger pronephric angle. In outline:
as §1

Each structure is given as a SMILES string. Counter-ions that a name gives are not always drawn. ± gives the standard deviation or the standard deviation of the averaged measurements.

Turning to `CC(C)NCC(O)COc1ccc(CCOCC2CC2)cc1` (stereo not drawn) [Betaxolol hydrochloride], the glomerular separation in test [1] was found to be 1.15 ± 0.6. In addition, in test [2], the glomerular width turned out to be 1 ± 0.065. Besides, in test [3], the “fraction of imaged embryos annotated as normal kidney” value (shortened to “fraction of imaged embryos annotated”) came to 1. Further, in test [4], the “pronephric angle neck segment” value came out at 0.987 ± 0.025.

Regarding `COc1ccnc(C[S+]([O-])c2nc3cc(OC(F)F)ccc3[nH]2)c1OC` (stereo not drawn) [Pantoprazole sodium], in test [1], the glomerular separation came out at 1.04 ± 0.33. The glomerular width in test [2] was determined as 1.042 ± 0.0056. The “fraction of imaged embryos annotated” value in test [3] is 0.833. Also, in test [4], the “pronephric angle neck segment” value is 1.062 ± 0.0021.

In test [1], `Clc1ccc2c(c1)CCc1cccnc1C2=C1CCNCC1` [Desloratadine] showed a glomerular separation of 0.811 ± 0.28. In test [2], this compound yielded a glomerular width of 0.94 ± 0.011. Besides, the “fraction of imaged embryos annotated” value in test [3] worked out at 0.917. Further, the “pronephric angle neck segment” value in test [4] turned out to be 1.06 ± 0.044.

Compound `CCCc1cc(=O)[nH]c(=S)[nH]1` [Propylthiouracil] showed a glomerular separation in test [1] of 0.81 ± 0.17. The compound further displayed a glomerular width in test [2] of 1.058 ± 0.0069. Besides, the “fraction of imaged embryos annotated” value in test [3] amounted to 1. Further, the “pronephric angle neck segment” value in test [4] turned out to be 1.02 ± 0.044.

`CCCCNc1c(C(=O)OCC)c(C)nc2c1cnn2CC` [Tracazolate hydrochloride] showed a glomerular separation in test [1] of 1.18 ± 0.63. The glomerular width in test [2] worked out at 0.929 ± 0.072. Besides, the “fraction of imaged embryos annotated” value in test [3] amounted to 0.917. For the same compound, the “pronephric angle neck segment” value in test [4] worked out at 1.06 ± 0.015.

For `Nc1nc(/C(=C/CC(=O)O)C(=O)N[C@@H]2C(=O)N3C(C(=O)O)=CCS[C@H]23)cs1` [Ceftibuten], the glomerular separation in test [1] came out at 0.515 ± 0.17. Also, in test [2], the glomerular width amounted to 1.016 ± 0.0039. The “fraction of imaged embryos annotated” value in test [3] was found to be 1. Also, the “pronephric angle neck segment” value in test [4] was determined as 0.963 ± 0.019.

Take `OCc1cc(C(O)CNCCCCCCOCCCCc2ccccc2)ccc1O` (stereo not drawn) [Salmeterol]: in test [1], the glomerular separation was determined as 5.53 ± 1.4. Also, in test [2], the glomerular width was 0.665 ± 0.017. The “fraction of imaged embryos annotated” value in test [3] was 0. In test [4], the “pronephric angle neck segment” value was 1.65 ± 0.087.

`CN(C)CC/C=C1\c2ccccc2CSc2ccccc21` [Dosulepin hydrochloride] had a glomerular separation in test [1] of 1.15 ± 0.25. Moreover, in test [2], the glomerular width turned out to be 0.981 ± 0.048. For the same compound, the “fraction of imaged embryos annotated” value in test [3] was 0.833. In test [4], the “pronephric angle neck segment” value was 0.995 ± 0.03.

In test [1], `CC[C@H]1OC(=O)[C@H](C)[C@@H](O[C@H]2C[C@@](C)(OC)[C@@H](O)[C@H](C)O2)[C@H](C)[C@@H](O[C@@H]2O[C@H](C)C[C@H](N(C)C)[C@H]2O)[C@](C)(O)C[C@@H](C)CN(C)[C@H](C)[C@@H](O)[C@]1(C)O` [Azithromycin] returned a glomerular separation of 0.933 ± 0.41. Also, in test [2], the glomerular width amounted to 0.945 ± 0.022. Moreover, the “fraction of imaged embryos annotated” value in test [3] is 1. In addition, in test [4], the “pronephric angle neck segment” value came out at 1.012 ± 0.0055.

`O=C1c2c(O)ccc(O)c2C(=O)c2c(NCCNCCO)ccc(NCCNCCO)c21` [Mitoxantrone dihydrochloride] displayed a glomerular separation in test [1] of 1.13 ± 0.46. The glomerular width in test [2] stood at 1.03 ± 0.063. In addition, in test [3], the “fraction of imaged embryos annotated” value came to 0.667. Further, the “pronephric angle neck segment” value in test [4] was 1.07 ± 0.1.

On to `NS(=O)(=O)c1cc2c(cc1Cl)N=C(CSCc1ccccc1)NS2(=O)=O` [Benzthiazide], for which the glomerular separation in test [1] turned out to be 0.917 ± 0.25. In test [2], the glomerular width worked out at 0.919 ± 0.05. Further, the “fraction of imaged embryos annotated” value in test [3] was determined as 0.917. In test [4], the “pronephric angle neck segment” value stood at 0.965 ± 0.028.

Take `CCc1c(C)[nH]c2c1C(=O)C(CN1CCOCC1)CC2` (stereo not drawn) [Molindone hydrochloride]: the glomerular separation in test [1] amounted to 0.897 ± 0.23. This compound also registered a glomerular width in test [2] of 1 ± 0.018. Besides, in test [3], the “fraction of imaged embryos annotated” value worked out at 0.833. Besides, in test [4], the “pronephric angle neck segment” value is 0.956 ± 0.0018.

Consider `CC(=O)Nc1ccc(O)cc1` [Acetaminophen], for which the glomerular separation in test [1] is 0.86 ± 0.31. This compound also gave a glomerular width in test [2] of 0.987 ± 0.037. Besides, the “fraction of imaged embryos annotated” value in test [3] was 1. Also, the “pronephric angle neck segment” value in test [4] stood at 0.9829 ± 0.0034.

`COc1cccc(OC)c1C(=O)N[C@@H]1C(=O)N2[C@@H]1SC(C)(C)[C@@H]2C(=O)O` [Methicillin sodium] returned a glomerular separation in test [1] of 1.21 ± 0.55. The same compound gave a glomerular width in test [2] of 1.05 ± 0.057. In addition, the “fraction of imaged embryos annotated” value in test [3] is 0.5. In test [4], the “pronephric angle neck segment” value came to 1 ± 0.037.

In the case of `CC1(C)NC(=O)N(c2ccc([N+](=O)[O-])c(C(F)(F)F)c2)C1=O` [Nilutamide], the glomerular separation in test [1] amounted to 1.14 ± 0.42. Moreover, in test [2], the glomerular width was 1.13 ± 0.035. The “fraction of imaged embryos annotated” value in test [3] turned out to be 0.667. In addition, the “pronephric angle neck segment” value in test [4] was 0.945 ± 0.013.

In test [1], `COc1ccc2c3c1O[C@H]1C[C@@H](O)C=C[C@@]31CCN(C)C2` [Galanthamine hydrobromide] came in with a glomerular separation of 1.08 ± 0.38. Further, the glomerular width in test [2] turned out to be 1.04 ± 0.0055. The “fraction of imaged embryos annotated” value in test [3] was 0.917. Besides, in test [4], the “pronephric angle neck segment” value came to 0.964 ± 0.029.

Regarding `CC(=O)Nc1ccc(CC(=O)O)cc1` [Actarit], in test [1], the glomerular separation was 1.05 ± 0.28. Further, in test [2], the glomerular width worked out at 1.116 ± 0.0018. In addition, in test [3], the “fraction of imaged embryos annotated” value stood at 0.667. For the same compound, the “pronephric angle neck segment” value in test [4] was 0.998 ± 0.049.

As for `CN(C(=O)C(Cl)Cl)c1ccc(OC(=O)c2ccco2)cc1` [Diloxanide furoate], the glomerular separation in test [1] stood at 2.17 ± 1. In test [2], this compound registered a glomerular width of 0.777 ± 0.037. Further, the “fraction of imaged embryos annotated” value in test [3] was 0.25. Moreover, the “pronephric angle neck segment” value in test [4] turned out to be 1.25 ± 0.081.

With `CCN1CCN(C(=O)N[C@@H](C(=O)N[C@@H]2C(=O)N3C(C(=O)O)=C(CSc4nnnn4C)CS[C@H]23)c2ccc(O)cc2)C(=O)C1=O` [Cefoperazone dihydrate], in test [1], the glomerular separation was determined as 1.2 ± 0.23. The same compound gave a glomerular width in test [2] of 1.01 ± 0.086. For the same compound, the “fraction of imaged embryos annotated” value in test [3] came to 0.909. Further, the “pronephric angle neck segment” value in test [4] was determined as 1.046 ± 0.0064.

In test [1], `C=C1C(=O)O[C@H]2[C@H]1CC/C(C)=C/CC[C@@]1(C)O[C@@H]21` [Parthenolide] showed a glomerular separation of 2.81 ± 1.2. The glomerular width in test [2] stood at 0.8373 ± 0.0079. The “fraction of imaged embryos annotated” value in test [3] was determined as 0.364. Besides, the “pronephric angle neck segment” value in test [4] came to 1.4 ± 0.038.

The compound `O=C1CCc2cc(OCCCCc3nnnn3C3CCCCC3)ccc2N1` [Cilostazol] showed a glomerular separation in test [1] of 1.05 ± 0.38. For the same compound, in test [2], the glomerular width was found to be 1 ± 0.023. In addition, the “fraction of imaged embryos annotated” value in test [3] was 0.75. For the same compound, the “pronephric angle neck segment” value in test [4] is 0.994 ± 0.05.

Turning to `CCN(CC)C(=S)SSC(=S)N(CC)CC` [Disulfiram], the glomerular separation in test [1] is 3.4 ± 1.9. The glomerular width in test [2] was found to be 0.458 ± 0.05. For the same compound, the “fraction of imaged embryos annotated” value in test [3] amounted to 0. Also, in test [4], the “pronephric angle neck segment” value is 1.7 ± 0.043.

`CN1C(=O)OC(C)(C)C1=O` [Trimethadione] returned a glomerular separation in test [1] of 0.837 ± 0.27. For the same compound, in test [2], the glomerular width worked out at 0.996 ± 0.064. In addition, the “fraction of imaged embryos annotated” value in test [3] stood at 0.75. Moreover, in test [4], the “pronephric angle neck segment” value was 0.935 ± 0.026.

Consider `C=C1c2c(Cl)ccc(O)c2C(=O)C2=C(O)[C@]3(O)C(=O)C(C(N)=O)=C(O)[C@@H](N(C)C)[C@@H]3[C@@H](O)[C@H]12.O=C(O)c1cc(S(=O)(=O)O)ccc1O` [Meclocycline sulfosalicylate], for which the glomerular separation in test [1] was found to be 1.02 ± 0.24. The glomerular width in test [2] worked out at 1.09 ± 0.091. The “fraction of imaged embryos annotated” value in test [3] worked out at 0.917. Also, the “pronephric angle neck segment” value in test [4] was 0.9562 ± 0.0078.

The compound `CC(=O)N[C@@H](CS)C(=O)O` [Acetylcysteine] registered a glomerular separation in test [1] of 0.784 ± 0.26. Also, the glomerular width in test [2] turned out to be 1.035 ± 0.0055. The “fraction of imaged embryos annotated” value in test [3] came out at 0.917. Further, the “pronephric angle neck segment” value in test [4] came out at 1.0017 ± 0.00093.

Consider `CC1(C)S[C@@H]2[C@H](NC(=O)[C@H](N)c3ccc(O)cc3)C(=O)N2[C@H]1C(=O)O` [Amoxicillin], for which the glomerular separation in test [1] came out at 1.13 ± 0.42. The glomerular width in test [2] amounted to 0.961 ± 0.046. For the same compound, in test [3], the “fraction of imaged embryos annotated” value stood at 0.833. Besides, in test [4], the “pronephric angle neck segment” value came to 1.04 ± 0.074.

Compound `C=C(NC(=O)C(=C)NC(=O)c1csc(C2=N[C@@H]3c4csc(n4)[C@H]4NC(=O)c5csc(n5)[C@H]([C@](C)(O)[C@@H](C)O)NC(=O)[C@H]5CSC(=N5)/C(=C/C)NC(=O)[C@H]([C@@H](C)O)NC(=O)c5csc(n5)[C@]3(CC2)NC(=O)[C@H](C)NC(=O)C(=C)NC(=O)[C@H](C)NC(=O)[C@H]([C@@H](C)CC)N[C@@H]2C=Cc3c([C@H](C)O)cc(nc3[C@H]2O)C(=O)O[C@@H]4C)n1)C(N)=O` [Thiostrepton] yielded a glomerular separation in test [1] of 1.02 ± 0.32. Moreover, in test [2], the glomerular width was 1.02 ± 0.056. For the same compound, in test [3], the “fraction of imaged embryos annotated” value was found to be 0.917. In addition, the “pronephric angle neck segment” value in test [4] was 1.01 ± 0.12.

The record behind these values is the supplement of paper PMC7366291.
